Our source for the Potency and activity, negative = cell killing values is PubChem BioAssay (NCATS).

“And” between values parts separate entries of the source, which are not always exact repeats. Equal entries are not always repeated. Results filed as inconclusive are left out. A number with no mark means an inactive call. The source made the active and inactive calls. Calls follow the shape of the dose curve; as a rule, active = well fitted curve in the direction sought with a large enough effect; inconclusive = small, poorly fitted or top-dose-only effect, or another doubt; inactive = no such curve, though single readings can be large; an effect the other way counts as inactive or inconclusive.

One assay relates to Es-2. Description: Primary qHTS to identify gynecologic anti-cancer compounds using libraries of approved drugs and bioactive compounds (AID 1345084). Also: nearly all actives have a fitted effect of over 55% in size. As to conditions: Gynecologic cancer cell panel viability, ATPlite luminescence, 48 h; series mostly up to 57.5 µM. An outline of the steps:
(§1)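 Cell viability after 48 h drug treatment, ATPlite luminescence readout; five doses.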

The subject of a further assay is HeLa. Described as above. To be noted: Gynecologic cancer cell panel viability, ATPlite luminescence, 48 h; series mostly up to 57.5 µM. An outline of the steps:
as §1
In general terms: In ATP-based viability assays light output follows the ATP content of the culture.

A further assay deals with Hek293T. The assay is described as above. To be noted: Gynecologic cancer cell panel viability, ATPlite luminescence, 48 h, control line for the selectivity index; series mostly up to 57.5 µM. The procedure, abridged:
as §1

Another assay deals with JEG-3. Described as above. As to conditions: Gynecologic cancer cell panel viability, ATPlite luminescence, 48 h; series mostly up to 57.5 µM. The procedure, abridged:
as §1

Another assay deals with OV90. Described as above. To be noted: Gynecologic cancer cell panel viability, ATPlite luminescence, 48 h; series mostly up to 57.5 µM. The procedure, abridged:
as §1

The subject of the next assay is PA-1. The description is as above. As to conditions: Gynecologic cancer cell panel viability, ATPlite luminescence, 48 h; series mostly up to 57.5 µM. The procedure, abridged:
as §1

The next assay has as its system Tov-21-G. The assay is described as above. To be noted: Gynecologic cancer cell panel viability, ATPlite luminescence, 48 h; series mostly up to 57.5 µM. The procedure, abridged:
as §1

The next assay concerns Tov112D. The assay is described as above. To be noted: Gynecologic cancer cell panel viability, ATPlite luminescence, 48 h; series mostly up to 57.5 µM. The procedure, abridged:
as §1

Assay [1] can be described thus: Drug repurposing screens with cells derived from glioblastoma tumor samples (AID 1345199). Also: nearly all actives have a fitted effect of over 40% in size. As to conditions: GBM patient neurospheres viability, ATP luminescence, 48 h. An outline of the steps: (§2)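 Primary testing used CD133+ neurospheres from four GBM patients, seven concentrations, 48 h exposure and ATP-based viability; confirmation added three slower-growing patient lines.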

A further assay concerns astro. Described as above. As to conditions: viability, ATP luminescence, 48 h; series mostly up to 45.9 µM. An outline of the steps: as §2
For another assay, the system named is SKOV3. Description: Primary qHTS to identify gynecologic anti-cancer compounds using libraries of approved drugs and bioactive compounds (AID 1345084). Also: nearly all actives have a fitted effect of over 55% in size. As to conditions: Gynecologic cancer cell panel viability, ATPlite luminescence, 48 h; series mostly up to 57.5 µM. An outline of the steps: as §1
Background: Quantitative high-throughput screening tests each substance at several concentrations.

Assay [2] is described as follows: qHTS assay to identify inhibitors of the type 1 interferon - major histocompatibility complex class I in skeletal muscle: Counter screen cell viability and HiBit confirmation (AID 1347412). Also: nearly all actives have a fitted effect of over 60% in size. As to conditions: iHSKM muscle cells + IFN-b, HiBiT or CellTiter-Glo, 24 h; Potency: HiBiT unless noted; Viability, at 45.9 µM (top of the series). The procedure, abridged: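 Duplicate plates, pinned identically: one read for HiBiT-tagged endogenous HLA-B luminescence, the other for ATP-content viability via CellTiter Glo. Cells were genome-engineered human myoblasts given 4 ng/ml IFN-b; compounds 12-pt, 1:3 from 46 uM final; 24 hr exposure.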

Where [3] appears, read: at 45.9 µM (top of the series), tumour line B.
[4] abbreviates: at 45.9 µM (top of the series), tumour line D.
Setting [5] is: at 46.1 µM (top of the series), tumour line C.
Setting [6] is: at 20 µM (top of the series), tumour line C.
Setting [7] is: at 21.2 µM (top of the series), tumour line B.
Where [8] appears, read: at 21.2 µM (top of the series), tumour line D.
[9] abbreviates: at 21.3 µM (top of the series), tumour line A.
Setting [10] is: at 46 µM (top of the series), tumour line A.
% is scaled to controls: 0 for no effect and ±100 for the full control effect; potency is read from the fitted curve at half-maximal effect.

On to `CN1[C@@H]2CC[C@H]1CC(OC(=O)c1c[nH]c3ccccc13)C2` (stereo partly drawn), for which the Potency entry with Es-2, with HeLa, in the assay on Hek293T, in the assay on JEG-3, in the assay on OV90 and with PA-1 was “inactive” each time. Moreover, the Potency entry in the assay with Tov-21-G, in the assay with Tov112D and in the assay on astro was “inactive” each time. For the same molecule, the activity, negative = cell killing in [1] (setting [3]) is 0.619%; in assay [1] (setting [4]), -12.6%; in assay [1] (setting [5]) it was 13.1%. Moreover, the Potency in assay [1] (tumour line A) is 11.2 µM (active).

In the case of `CCN(CC)CCNC(=O)COc1ccc(Cl)cc1`, the Potency result with Es-2, in the assay on HeLa, with Hek293T, with JEG-3, with OV90 and in the assay on PA-1 was “inactive” throughout. In addition, the Potency entry in the assay with SKOV3, in the assay with Tov-21-G, in the assay with Tov112D and in the assay on astro was “inactive” throughout. Also, the activity, negative = cell killing was 1.81% in [1] (setting [3]) and -18.1% in assay [1] (setting [4]).

As for `CC(C)n1nc(-c2cc3cc(O)ccc3[nH]2)c2c(N)ncnc21`, the Potency in the assay with Es-2 was 3.16 µM (active) and 2.24 µM (active); in the assay on HeLa, 17.8 µM (active) and 14.1 µM (active); in the assay on Hek293T, 3.98 µM (active); in the assay with OV90, 5.01 µM (active) and 2.82 µM (active); in the assay on PA-1, 4.47 µM (active); in the assay on SKOV3, 1 µM (active) and 631 nM (active). Besides, the Potency in the assay on Tov-21-G is 11.2 µM (active) and 4.47 µM (active); in the assay on Tov112D, 7.94 µM (active); in assay [2], 3.52 µM (active). Also, the Potency entry in the assay with JEG-3 is “inactive”.

Take `O=C1c2ccccc2C(=O)C1c1ccccc1`: the Potency result in the assay on Es-2, in the assay with HeLa, in the assay on Hek293T, with JEG-3, in the assay with OV90 and in the assay on PA-1 was “inactive” in each case. Besides, the Potency result in the assay with Tov-21-G and in the assay with Tov112D was “inactive” in each case. For the same molecule, the activity, negative = cell killing was 22.2% in assay [1] (setting [6]), -2.67% in [1] (setting [7]) and -10.9% in [1] (setting [8]).

As for `CC(C)COC(=O)c1ccc(N)cc1`, the Potency entry in the assay with Es-2, in the assay with HeLa, with Hek293T, in the assay on JEG-3, in the assay on OV90 and with PA-1 was “inactive” throughout. Moreover, the Potency entry in the assay with Tov-21-G, with Tov112D and in the assay with astro was “inactive” throughout. Moreover, the values for the activity, negative = cell killing in assay [1] (setting [3]), in assay [1] (setting [4]) and in [1] (setting [5]) were -9.56%, -18.7% and -7.77%, respectively.

Take `CC(=O)OCC(=O)[C@@]12OC(C)(C)O[C@@H]1C[C@H]1[C@@H]3C[C@H](F)C4=CC(=O)C=C[C@]4(C)[C@@]3(F)[C@@H](O)C[C@@]12C`: the Potency entry in the assay on Es-2, in the assay on HeLa, in the assay on Hek293T, in the assay with JEG-3, in the assay on OV90 and in the assay with PA-1 was “inactive” in each case. Besides, the Potency entry (in the assay on SKOV3; in the assay with Tov-21-G; in the assay on Tov112D; in [2]) was “inactive” throughout. Moreover, the results for the activity, negative = cell killing in assay [1] (setting [6]), in assay [1] (setting [7]) and in assay [1] (setting [9]) were -14.9%, -15.5% and -1.98%, respectively.

For `COc1cccc(CCc2ccccc2OCC(CN(C)C)OC(=O)CCC(=O)O)c1` (stereo not drawn), the Potency result with Es-2, in the assay with HeLa, with Hek293T, in the assay with JEG-3, with PA-1 and in the assay with SKOV3 was “inactive” in each case. The Potency entry with Tov-21-G and with Tov112D was “inactive” each time.

For the molecule `COc1cc2c(cc1OC)C(=O)C(CC1CCN(Cc3ccccc3)CC1)C2` (stereo not drawn), the Potency result in the assay with Es-2, in the assay on HeLa, in the assay on Hek293T, in the assay on JEG-3, in the assay with Tov-21-G and in the assay with Tov112D was “inactive” each time. Moreover, the Potency result in the assay on astro is “inactive”.

Take `CC(C)(C(=O)c1cccnc1)c1cccnc1`: the Potency result with Es-2, in the assay on HeLa, with Hek293T, in the assay with OV90, in the assay with PA-1 and with SKOV3 was “inactive” throughout. For the same molecule, the Potency result in the assay on Tov-21-G, with Tov112D and in the assay on astro was “inactive” in each case. In addition, the activity, negative = cell killing is -7.19% in assay [1] (setting [6]), -14.8% in assay [1] (setting [7]), -8.11% in [1] (setting [8]) and -19.8% in assay [1] (setting [9]).

With `CN1CCC(=C2c3ccccc3Sc3ccccc32)CC1`, the Potency entry in the assay on Es-2, with HeLa, in the assay on Hek293T, in the assay on JEG-3, with PA-1 and in the assay on Tov-21-G was “inactive” in each case. For the same molecule, in the assay on Tov112D, the Potency entry was “inactive”. Also, in the assay with astro, the Potency is 11.2 µM (active).

On to `COC1=CC(=O)C[C@@H](C)[C@]12Oc1c(Cl)c(OC)cc(OC)c1C2=O`, for which the Potency result in the assay on Es-2, with HeLa, with Hek293T, with JEG-3, in the assay on OV90 and in the assay on SKOV3 was “inactive” in each case. For the same molecule, the activity, negative = cell killing in assay [1] (setting [3]) was -17.6%; in assay [1] (setting [4]), -7.65%; in [1] (setting [5]), -2.75%.

With `CCN(CC)C(=O)/C(C#N)=C/c1cc(O)c(O)c([N+](=O)[O-])c1`, the Potency result with Es-2, in the assay on HeLa, in the assay on Hek293T, with JEG-3, with SKOV3 and in the assay on Tov-21-G was “inactive” each time. The activity, negative = cell killing in assay [1] (setting [3]) is -9.02%; in [1] (setting [4]) it was 4.73%; in assay [1] (setting [10]), -20%; in [1] (setting [5]), 7.42%.

Regarding `CCN(CC)CCOC(=O)C(c1ccccc1)C1CCCCC1` (stereo not drawn), the Potency entry in the assay with Es-2, in the assay with HeLa, in the assay with Hek293T, in the assay with JEG-3, in the assay with PA-1 and in the assay with SKOV3 was “inactive” throughout. In addition, the Potency entry in the assay on Tov-21-G, with Tov112D and with astro was “inactive” throughout. Also, in assay [1] (setting [3]), the activity, negative = cell killing was -15%. Further, the Potency in assay [1] (tumour line A) is 20 µM (active).

With `CCC(C(=O)OCCN(CC)CC)c1ccccc1` (stereo not drawn), the Potency result with Es-2, in the assay with HeLa, in the assay on Hek293T, in the assay with OV90, in the assay on PA-1 and in the assay with SKOV3 was “inactive” throughout. The Potency result with Tov-21-G, in the assay with Tov112D and with astro was “inactive” each time. For the same molecule, the activity, negative = cell killing in assay [1] (setting [3]) was -10.7%; in [1] (setting [4]), 13.4%; in assay [1] (setting [10]) it was -28.5%; in assay [1] (setting [5]), 0.404%.

On to `C[C@]12CCC(=O)C=C1[C@@H]1C[C@@H]1[C@H]1[C@@H]3[C@@H]4C[C@@H]4[C@@]4(CCC(=O)O4)[C@@]3(C)CC[C@@H]12`, for which the Potency entry in the assay on Es-2, in the assay with Hek293T, in the assay on JEG-3, in the assay with SKOV3, with Tov-21-G and with Tov112D was “inactive” in each case. Besides, in the assay with astro, the Potency result is “inactive”. For the same molecule, the Potency with HeLa is 3.55 µM (active). Moreover, the results for the activity, negative = cell killing in assay [1] (setting [3]), in assay [1] (setting [4]) and in assay [1] (setting [5]) were -20.2%, -9.23% and -0.55%, respectively.

As to `C[C@]12CC[C@@H]3c4ccc(O)cc4CC[C@H]3[C@@H]1C[C@@H](O)[C@@H]2O`, the Potency entry with Es-2, with Hek293T, with JEG-3, with OV90, in the assay with SKOV3 and in the assay with Tov-21-G was “inactive” throughout. Further, the Potency entry with Tov112D and in the assay with astro was “inactive” throughout. Also, the Potency in the assay with HeLa is 31.6 µM (active). For the same molecule, the activity, negative = cell killing is -9.53% in [1] (setting [3]), -17.2% in assay [1] (setting [4]) and 22.1% in [1] (setting [5]).

Consider `CC(=O)c1ccc2c(c1)N(CCCN1CCC(CCO)CC1)c1ccccc1S2`, for which the Potency entry in the assay on Es-2, in the assay on HeLa, in the assay on Hek293T, in the assay on JEG-3, with SKOV3 and with Tov-21-G was “inactive” in each case. Also, in the assay on Tov112D, the Potency result was “inactive”. Moreover, the activity, negative = cell killing in [1] (setting [6]) is 17.8%; in assay [1] (setting [7]), -21.7%. The Potency in [1] (tumour line A) was 11.2 µM (active).
